Test results: PMC13494018; call rule not given here

B1: d8r1_design_ppi_568_dldesign_0_cycle1_af2pred (protein)
chain: AARHLALAIRGVLKADDAGDAEAAAKAKALLAKAAAALAAGDEAAAKAYATQAAAVADPAYAPVAEAVAAAAAA
B2: d3r1_design_ppi_230_dldesign_0_cycle1_af2pred (protein)
chain: TLAESALKALKVIGKAAVEVAKELGEEVYKKVKKEVEKLLKEVESASPEERAKLAAEAAKKMQKKLEELEKLLKEKKKK
B3: d3r1_design_ppi_589_dldesign_0_cycle1_af2pred (protein)
chain: MEEDAKKAQEVADLLAKTAATGPAYADEAIAKTAEVLGPYFAEKLKKAIAAGPEEVKKMYDIVKQHAENIKAA
B4: d3r1_design_ppi_608_dldesign_0_cycle1_af2pred (protein)
chain: ATEEAKKYAEKAKELAKKAEEAAKKEGVEAGEEYLEKAKEEVLKAYKYAAESGDEEAKKAAEEALEAVEKAEKEIEKIKKEKE
B5: d3r1_design_ppi_130_dldesign_0_cycle0_af2pred (protein)
chain: SASEKANNELAAKLAVESAKKYLEEAEKLEKEDKEKAKKLLKEIAEKAEAGVKAFADSPEAPELKKLAEEAKAKIEEI
B6: d8r1_design_ppi_860_dldesign_0_cycle0_af2pred (protein)
chain: DEAYELAAEALARASELRAAAAAARAARGAAGVAEAAALDAEAVRVLEEAAKKLKALGSGLGKNLEAAARRLAERAAAATAAARA
B7: d3r1_design_ppi_688_dldesign_0_cycle0_af2pred (protein)
chain: MEELAEKAAKTASAALKEYATEEEKEEAEKKSKEFEKLAEEGKKNPEKAEEVLKELLEKAKEYQKKLEEKEKKEKEE
B8: d3r1_design_ppi_123_dldesign_0_cycle0_af2pred (protein)
chain: SENDKITLEQAKKLLEKEAKRAAEVAEKIDKEKAKKIKKYAEEALKKGKLTELAKAVKKVSEELEKYEKKLKEEEEKA
B9: d3r1_design_ppi_578_dldesign_0_cycle1_af2pred (protein)
chain: MEELEEAKKRAEELKKEVEENKEKFKEASKEAQELADNSLKAIKAAFKYIEEKEEVENAKRAVEVAEENYKKAKELAEKLLKEK
B10: d3r1_design_ppi_687_dldesign_0_cycle0_af2pred (protein)
chain: MKKEEEEKKKKEKLKKKVEEKKEELKELKKAKEELEKAIEKLKPLAEKDPRIKANAEAAKKAAEEELKKKEEELEKLKKELE
B11: d3r1_design_ppi_404_dldesign_0_cycle1_af2pred (protein)
chain: NKVEVAQKAYDKAKEAKEKMIKEAKENPEAKPKIPEIEALMKKAQEEAVGKAVELLDKGATPEEALKAAEKIIKEAEKKAKEIIE
B12: d3r1_design_ppi_576_dldesign_0_cycle1_af2pred (protein)
chain: GEEEEKAKETIKKMEELAKKGAENPEKGKEYVAEAMRIGRETAKELSEEVGEKVLKKAEEIASEAMKKVLENKKKLA
B13: d3r1_design_ppi_36_dldesign_0_cycle1_af2pred (protein)
chain: EEERLKEAEETYKKLLEELYKESLKEIEEAAKKGPEAAKKALEKAKAEFDEYEKGLLPEYAKEVKEKLEKEAEKLIKKAK
B14: d3r1_design_ppi_123_dldesign_0_cycle1_af2pred (protein)
chain: DPAVETTKANGKALLTKVAKEAAEVAAKIDPAKAKEITDYAAKALKAGDVTEIAKAVKKVSEELEKYKKELEKKEKEA
B15: d3r1_design_ppi_340_dldesign_0_cycle1_af2pred (protein)
chain: EKEKVRKEAEKAIKKAKAAAKAAKAGKDLKAAEKAVKEAAKAAKAAVEAGDPELAEKVAKAAQEASTALNAALSKRLAA
B16: d3r1_design_ppi_121_dldesign_0_cycle0_af2pred (protein)
chain: DEALKTAEKAAKEVEELAKEAKEAGDEETAKGLEEMLEKIKELLEKAKKDPSKAKEYAKTAEAIAKVAKKNYEESLKKLKEEKE
B17: d8r1_design_ppi_1117_dldesign_0_cycle1_af2pred (protein)
chain: AAAEAQARALAAELLAEAFDDPELAARALALPPHHAAALAAGQIVAKKSDEEAAAAVARANQVHALAAAAAAAA
B18: d8r1_design_ppi_92_dldesign_0_cycle1_af2pred (protein)
chain: ERERERAAIRALLATVDAEYAKAAKEGPEAADAGIERVAAAAAAAGALGPDTASAGRFAVGVYRTLAEKVKAAWAA
B19: d3r1_design_ppi_418_dldesign_0_cycle0_af2pred (protein)
chain: SEAEAVKATLKGAKETVKELKKEAEKNPEKAEEYAKEAEKIAKAAEKLAEKSSEEAKKEAKEVKEEAKEAKKLAKKIIEEKKAKE
B20: d3r1_design_ppi_595_dldesign_0_cycle1_af2pred (protein)
chain: DLFKKGIEEAEKAYKKYPKLGLAVAQLVLAKYFLEAAKKSTPEEAKNYLEAAKLALEKSKELLKEVEAKLKAE
B21: d3r1_design_ppi_175_dldesign_0_cycle1_af2pred (protein)
chain: GSAATLAATAAKLAVKSAKKEMEEAKKNPETGPERLEKYAEILEKAAKDAKATGTAEAKEAAKEAEKEAKKAKEEAKKLK
B22: d3r1_design_ppi_168_dldesign_0_cycle1_af2pred (protein)
chain: ANKEEAKKAATEGQDAMAELRALKKEGGDPEEIKKAGDKAIESYEKAGELDPSIKERADKMIEAAKKLTEEGIKASKEK
B23: d3r1_design_ppi_541_dldesign_0_cycle1_af2pred (protein)
chain: MEEEKKKIEEEIEEVKEALKEAEKLFAKDPVAGAKYAENLAIALKKRGLSEEAINLAKEAAEKLKAEAEKVKAA
B24: d3r1_design_ppi_135_dldesign_0_cycle1_af2pred (protein)
chain: GSLEEYEKLLAENSKLAVEKATKAAKEEVKKKGTEEAAKEATKRLEALAKALKSSGFKGTKEEAEKAKEAAKKLEKEAKKIAK
B25: d3r1_design_ppi_79_dldesign_0_cycle0_af2pred (protein)
chain: MTDEEIAKKLIEVAKKAKEEAEKKLKDDPEKVKKVKEIAEEAIKEAKKDPKKGPEALQKAAEEMEKLVKE
B26: d3r1_design_ppi_25_dldesign_0_cycle1_af2pred (protein)
chain: SMAAKSAELRAESRRESILAAARQFAAENPAQGPRALAKAEELVAKAKEFAAATKDPAEAAAFAAQQAEEFRAYLAALEAEAA
B27: d3r1_design_ppi_688_dldesign_0_cycle1_af2pred (protein)
chain: AVENAKKAAEQATKALKAYATEEEKEEAEKKGKEFKKLAEEAKADPSKAEEVLNKLLKEAKEYDKKLEEKEKKEKEE
B28: d3r1_design_ppi_121_dldesign_0_cycle1_af2pred (protein)
chain: MKALEEAKKAAEKVKKLAKEAKELGDEETAKGLKEMEEEIKKLYKKAKEDPSKAEEYAEIAKKIAEIAKKHYEESKKKLEKEKE
B29: d3r1_design_ppi_237_dldesign_0_cycle0_af2pred (protein)
chain: TPLEQLGKLVKEAKKAAKEAKELIKKGKAKEAAKLAREAAKKQIEKAKKIGEEYPEAKASAEAAAAYIEALAKEVEKEAKAAEA
B30: d3r1_design_ppi_648_dldesign_0_cycle0_af2pred (protein)
chain: GEEAAKKSKEAEKALEEAKKILKEGGKEGEEKAKKLVEEKVKELKKWGKETGTGGEALAKILKEEFEKAKKEK
B31: d3r1_design_ppi_53_dldesign_0_cycle1_af2pred (protein)
chain: ASEADRAQVRAEGMAEALKLRAEAAAPLLSPEAVAEIKALAEKMAADPENRDAYYAAAVALLDAALAAAKA
B32: d3r1_design_ppi_418_dldesign_0_cycle1_af2pred (protein)
chain: DKNEAIKNTLKGAEKAVKELKKEAIKDPEKAEEYAKRAEEIAKAAKELAKQGTEEAKEEAKKVEKEAKEAKKEAKKVVEEKKKKE
B33: d8r1_design_ppi_427_dldesign_0_cycle0_af2pred (protein)
chain: MSRIAAWVIAAISAAATDPAEADKVAARAAEEALANPEKADEALALAAETARAAGLDAATVDAAVARIRALVAAL
B34: d3r1_design_ppi_578_dldesign_0_cycle0_af2pred (protein)
chain: MEELEEARKRADELEKEVKKLEPLFKEASKEAAELAENAKKAIEAAKKFIEDKSQIELAQRAVDQAEKNLKLAKELMEKILKEK
B35: d3r1_design_ppi_404_dldesign_0_cycle0_af2pred (protein)
chain: SMTEIAQKAYEKAEEARKKMLKKAEEDPEARPKLPEIEALMKEAREKAVSAVVELLTKGESEEEAMKKAEEIIEEAKKEAEKIMK
B36: d3r1_design_ppi_677_dldesign_0_cycle1_af2pred (protein)
chain: MEEKKKKIDEKLILAGELAKKNGLLGEIVAKKAIEEGRKAGITEFSEEAVEALKIAFAAGAAARAALAAALA
B37: d3r1_design_ppi_369_dldesign_0_cycle1_af2pred (protein)
chain: AVPAELREILSKQALAKMEELEKEAKEKADTPEGLEVMEEAAEWFREAAKGLRAAGDEETAKKMEEKAKELEELAKEKKEK
B38: d8r1_design_ppi_1354_dldesign_0_cycle1_af2pred (protein)
chain: SRAAAAKAFGKAAVEQLKKLAKAAGAEEARKLAKQLQADFAAFAAAVPEVAAEFKAAAEAAKKAAEEVAKEQEAKAAAAAAA

Target: PDL1, Q9NZQ7
Sequence (Q9NZQ7 whole entry): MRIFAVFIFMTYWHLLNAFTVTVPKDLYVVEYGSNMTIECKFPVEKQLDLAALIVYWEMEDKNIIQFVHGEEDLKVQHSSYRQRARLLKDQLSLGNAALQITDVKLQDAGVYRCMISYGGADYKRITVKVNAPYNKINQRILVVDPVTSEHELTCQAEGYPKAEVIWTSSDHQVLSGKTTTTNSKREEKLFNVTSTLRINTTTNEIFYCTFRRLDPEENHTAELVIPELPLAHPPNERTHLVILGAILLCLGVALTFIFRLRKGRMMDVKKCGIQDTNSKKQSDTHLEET

Binding in a display sort, inactive:
B1 not found, B6 not found, B17 not found, B18 not found, B33 not found, B38 not found

Target: VTCN1, Q7Z7D3
Sequence (Q7Z7D3 whole entry): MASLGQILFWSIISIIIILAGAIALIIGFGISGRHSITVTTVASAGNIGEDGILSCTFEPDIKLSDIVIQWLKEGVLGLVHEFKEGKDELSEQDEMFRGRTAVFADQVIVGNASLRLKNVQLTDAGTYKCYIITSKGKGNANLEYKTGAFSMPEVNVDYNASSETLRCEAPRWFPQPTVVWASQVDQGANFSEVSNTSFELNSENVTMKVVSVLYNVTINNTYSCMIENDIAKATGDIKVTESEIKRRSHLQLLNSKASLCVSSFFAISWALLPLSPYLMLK

Binding in a display sort, inactive:
B2 not found, B3 not found, B4 not found, B5 not found, B7 not found, B8 not found, B9 not found, B10 not found, B11 not found, B12 not found, B13 not found, B14 not found, B15 not found, B16 not found, B19 not found, B20 not found, B21 not found, B22 not found, B23 not found, B24 not found, B25 not found, B26 not found, B27 not found, B28 not found, B29 not found, B30 not found, B31 not found, B32 not found, B34 not found, B35 not found, B36 not found, B37 not found
